# A selection: hits, their analogues and other compounds. The true share with any hit is near 4%.
# FBA Mtb inh: Mtb FBA enzyme inhibitors, primary screen, biochemical, fluorescence, strain H37Rv | Fructose-bisphosphate aldolase (Mycobacterium tuberculosis (strain ATCC 25618 / H37Rv)), … | inhibition, % at 1 µM | purified M. tuberculosis FBA, fluorescence read-out | 2.3% of 360,000 active;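 note: 0% = vehicle and 100% = reference inhibitor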
# Mtb betalactam: beta-lactam sensitization of Mtb H37Rv, H37Rv. M. tuberculosis H37Rv growth with meropenem, percent inhibition. inhibition, % at 25 µM. 0.27% of 330,000 active. AID 434955, 2010; call rule not given here;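 note: growth measured after seven days incubation then overnight dye step; 0% = bacteria only wells and 100% = bacteria with antibiotic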
# GDH-TPI counter-1: GDH-TPI coupling enzyme inhibitors, primary screen, artefact control for M. tuberculosis FBA inhibitor project, biochemical, absorbance, full deck; GDH-TPI coupled enzyme counterscreen, NADH absorbance; inhibition, % at 4.8 µM; 1.2% of 360,000 active; in the data active = inhibition above about 30%;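 note: 0% = DMSO wells and 100% = wells lacking the enzyme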
# Rv3671c inh: Rv3671c serine protease inhibitors, primary screen, biochemical, fluorescence polarization, M. tuberculosis H37Rv. P9WHR9. inhibition, % at 5.96 µM. 0.048% of 320,000 active. AID 2606, 2010; in the data active = inhibition above about 38%;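 note: extracellular domain of Rv3671c used as enzyme; 0% = enzyme with DMSO and 100% = no enzyme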
# Target sequence (P9WHR9 whole entry, looked up, the tested form may be a part): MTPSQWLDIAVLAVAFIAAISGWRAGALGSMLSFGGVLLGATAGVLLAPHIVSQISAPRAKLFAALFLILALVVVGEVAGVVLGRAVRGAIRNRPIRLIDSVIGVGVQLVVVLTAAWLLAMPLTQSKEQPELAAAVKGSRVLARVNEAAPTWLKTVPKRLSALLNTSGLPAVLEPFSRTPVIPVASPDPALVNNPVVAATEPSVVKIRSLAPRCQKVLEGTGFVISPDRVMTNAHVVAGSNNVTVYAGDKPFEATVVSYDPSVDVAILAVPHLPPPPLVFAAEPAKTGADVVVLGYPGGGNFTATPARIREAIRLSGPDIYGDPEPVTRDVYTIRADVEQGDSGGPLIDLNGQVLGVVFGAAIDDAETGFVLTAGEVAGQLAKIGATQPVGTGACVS
# UGM FP inh: M. tuberculosis UGM enzyme inhibitors, primary screen, biochemical, fluorescence polarization, single point; UDP-galactopyranose mutase (Mycobacterium tuberculosis (strain ATCC 25618 / H37Rv)), …; purified UGM, fluorescence polarization probe displacement; inhibition, % at 10 µM; 0.06% of 320,000 active; AID 504406, 2011; in the data active = inhibition above about 10%, passing the limit was not always enough
# RecA intein inh: Mtb RecA intein splicing inhibitors, primary screen, biochemical, fluorescence, HTS | cell-free RecA intein splicing | Protein RecA (Mycobacterium tuberculosis (strain ATCC 25618 / H37Rv)), P9WHJ3 | inhibition, % (no concentration beside the values) | 0.75% of 290,000 active; in the data active = inhibition above about 30%;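 note: 0% = vehicle wells and 100% = reference inhibitor control wells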
# Mtb FBA confirm: M. tuberculosis aldolase blockers, biochemical, fluorescence, strain H37Rv, confirmation | shares compounds with FBA Mtb inh | purified M. tuberculosis FBA, fluorescence read-out | inhibition, % at 1 µM | 78% of 5,600 active | AID 651616, 2012;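 note: 0% = vehicle wells and 100% = reference inhibitor wells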
# GDH-TPI counter-2: GDH-TPI coupling enzyme inhibitors, artefact control for M. tuberculosis FBA inhibitor project, biochemical, fluorescence, high throughput | inhibition, % at 1 µM | GDH-TPI coupled enzyme counterscreen | 81% of 5,600 active | shares compounds with FBA Mtb inh; in the data active = inhibition above about 10%
# GDH-TPI DR: GDH-TPI coupling enzyme inhibitors, dose response, artefact control for M. tuberculosis FBA inhibitor project, biochemical, fluorescence, IC50; 79% of 170 active; AID 652145, 2013; shares compounds with FBA Mtb inh; IC50, µM; GDH-TPI coupled enzyme assay, artifact counterscreen; call rule not given here
# Numbers without * were called inactive; · = not tested or not shown; + = active, no number. Cut-off read from the data, not from the text of the source, unless noted: active = inhibition above about 27%; inactive = the rest.
SMILES,FBA Mtb inh,Mtb betalactam,GDH-TPI counter-1,Rv3671c inh,UGM FP inh,RecA intein inh,Mtb FBA confirm,GDH-TPI counter-2,others
c1ccc(CNc2nc(Oc3ccncc3)c3sccc3n2)cc1,39.5*,·,2.2,·,·,·,+,+,
Cc1cc([N+](=O)[O-])nn1Cc1ccc(C(=O)N/N=C/c2ccccc2)cc1,0.0,-2.1,7.2,-1.9,1.5,-3.6,·,·,
COCCNC(=O)c1cc2c(-c3ccccc3F)nn(C)c2s1,35.1*,1.1,15.9,-22.2,-0.5,1.3,116.9*,88.0*,
Cc1ccc(-c2c(C#N)c(N)nc3c2CCCCC3)o1,11.7,42.5,23.8,-9.3,-3.5,-3.6,·,·,
O=C(O)c1c(-c2ccccc2)c2oc3ccccc3c2[nH]c1=O,107.9*,11.8,17.0,-6.5,2.0,-1.9,89.7*,70.4*,
Cc1cc(/C=C2\C(=N)N3N=C(CC(=O)N4CCOCC4)SC3=NC2=O)c(C)n1Cc1ccccc1,-1.5,-0.6,8.1,8.0,-1.9,·,·,·,
C/C(=N/Nc1ccc(C)cc1)C1(C)N(O)C(C)(C)C(c2ccco2)=[N+]1[O-] (configuration not stated),33.3*,77.9,7.7,4.7,3.3,-1.2,73.7*,57.9*,
CS(=O)(=O)c1ccccc1C(=O)Nc1ccc(-c2nc3ccccc3[nH]2)cc1,0.7,-0.3,27.8,-2.7,-0.2,-1.9,·,·,
CCN(C(=O)c1coc(=O)c(Br)c1)c1ccc2c(c1)OCO2,79.9*,87.2,23.7,-36.8,0.0,-2.1,+,182.6*,
N#Cc1cccc(S(=O)(=O)NCc2nnc3ccccn23)c1,0.4,-0.6,4.8,7.2,3.6,·,·,·,
Nc1nc2ccccc2n1S(=O)(=O)c1ccc([N+](=O)[O-])cc1,0.2,·,-1.0,·,·,·,·,·,
CC(=O)Nc1c(O)c2ccccc2[nH]c1=O,8.8,1.2,3.1,1.1,2.0,-3.9,·,·,
Cc1ccc(/C=N/n2cc(-c3ccccc3)[nH]c2=S)s1,20.9,-0.7,2.5,2.3,-1.5,2.0,·,·,
COc1ccc(-c2nn(-c3ccccc3)cc2N)cc1,92.6*,1.3,5.8,-6.2,0.3,6.8,+,+,
CCOC(=O)NN1C(=O)c2ccccc2NC1c1ccc(OC)cc1OC (configuration not stated),41.6*,5.2,3.5,0.4,-0.6,-3.2,179.9*,143.7*,
Cc1ccc2cc(C#N)c(NCCNC(=O)C3CCC3)nc2c1C,52.5*,-15.9,-0.9,4.4,3.0,-6.6,2.5,-1.7,
COc1ccc(-c2c(C(F)(F)F)[nH]n3c(=O)cc(-c4ccccc4)nc23)cc1,39.3*,-3.2,0.5,12.1,-1.2,-11.1,88.1*,83.6*,
CN(C)c1ncccc1-c1nc2ccccc2s1,30.3*,-4.4,12.9,-12.4,-1.5,-9.4,30.6*,17.2*,
CC(=O)Nc1ccc(C2Nc3ccccc3C(=O)N2C2CCCCC2)cc1 (configuration not stated),61.5*,-1.8,4.2,-4.4,-1.1,1.3,2.5,2.0,
COc1ccc(/C=C2\Oc3ccccc3C2=O)cc1,84.3*,-0.6,11.8,-4.8,-2.3,·,18.4,8.3,GDH-TPI DR=1.62*
Cn1c(N)c(C(=O)COC(=O)c2ccc(C(F)(F)F)cc2)c(=O)n(C)c1=O,-1.9,-1.2,-6.8,2.6,3.2,·,·,·,

# Screening results (PubChem)
